14 molecules from PubChem BioAssay (NCATS) can be followed below.

SMILES strings stand for the structures. Inconclusive results are not listed. Activity calls are given as the source filed them. Calls follow the shape of the dose curve; as a rule, active = well fitted inhibition curve with a large enough effect; inconclusive = small, poorly fitted or top-dose-only effect; inactive = flat fitted curve, though single readings scatter.

Common to all, as to experiment: qHTS profiling for inhibitors of Plasmodium falciparum proliferation (AID 504749); also: nearly all actives have a fitted effect of over 60% in size
Holding throughout (details): P. falciparum in erythrocytes, SYBR Green DNA, 72 h; series mostly up to 28.7 µM
(Quantitative high-throughput screening tests each substance at several concentrations.)

One test deals with CP238. A digest of the protocol:
(§1)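 P. falciparum-infected erythrocytes (0.3% parasitemia, 2.5% hematocrit final) were exposed to compounds for 72 h at 37 C in 5% CO2, then lysed with SYBR Green buffer overnight at room temperature; parasite DNA fluorescence was normalized to artemisinin and DMSO controls.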

The next test relates to CP247. The essentials: as §1
For the next test, the system named is CP250. The essentials: as §1
The test system of another test is CP252. A digest of the protocol: as §1
For a further test, the system named is CP256. A digest of the protocol: as §1
Another test concerns CP260. The essentials:
as §1

A further test deals with CP262. The essentials:
as §1

The subject of the next test is CP265. The essentials: as §1
The subject of a further test is CP286. A digest of the protocol:
as §1

The next test has as its system CP329. The essentials:
as §1

For a further test, the system named is CP335. The essentials: as §1
For another test, the system named is DFO2036. A digest of the protocol: as §1
A further test relates to CP266. A digest of the protocol:
as §1

In another test the test system is CP269. A digest of the protocol:
as §1

For another test, the system named is CP291. A digest of the protocol: as §1
For the next test, the system named is CP297. A digest of the protocol:
as §1

The subject of another test is CP305. The essentials: as §1
In a further test the test system is CP315. A digest of the protocol:
as §1

A further test deals with CP325. A digest of the protocol:
as §1

The test system of a further test is CP268. A digest of the protocol:
as §1
Potency is read from the fitted curve at half-maximal effect.

Consider `NC(=O)C(=O)N/N=C/c1ccc([N+](=O)[O-])o1`, for which the Potency result in the test on CP238, in the test on CP247, with CP250, in the test with CP252, in the test on CP256 and in the test with CP260 was “inactive” each time. For the same molecule, the Potency result in the test on CP262, in the test on CP265, with CP286, with CP335 and in the test on DFO2036 was “inactive” throughout. Besides, in the test on CP329, the Potency was 15.1 µM (active).
`CN(C(=O)CN(CCO)CC(=O)N(C)C(C)(C)Cc1ccccc1)C(C)(C)Cc1ccccc1`: the Potency entry with CP238, in the test with CP247, with CP250, in the test with CP252, in the test with CP256 and with CP260 was “inactive” throughout. Also, the Potency entry in the test with CP262, with CP265, with CP266, with CP269, in the test on CP291 and in the test with CP297 was “inactive” each time. For the same molecule, the Potency result in the test with CP305, in the test with CP315, with CP325, in the test with CP329 and in the test with DFO2036 was “inactive” each time.
For `CCCCCCc1ccc(O)cc1O`, the Potency entry with CP238, in the test on CP247, in the test with CP250, with CP252, in the test with CP256 and with CP260 was “inactive” each time. In addition, the Potency result in the test with CP262, in the test with CP265, in the test with CP268, in the test with CP269, in the test on CP286 and in the test with CP291 was “inactive” throughout. The Potency entry with CP297, in the test on CP305, in the test with CP315, in the test on CP325, with CP329 and in the test on CP335 was “inactive” throughout. The Potency entry with DFO2036 was “inactive”.
With `CC(O)(P(=O)(O)O)P(=O)(O)O`, the Potency result with CP238, with CP247, with CP250, with CP252, in the test on CP256 and in the test with CP260 was “inactive” throughout. Moreover, the Potency result in the test with CP262, in the test with CP265, with CP266, in the test with CP269, in the test with CP286 and with CP315 was “inactive” throughout. Also, the Potency entry in the test on CP329, with CP335 and with DFO2036 was “inactive” each time.
As to `C[C@@H]1C[C@H]2[C@@H]3CCC4=CC(=O)C=C[C@]4(C)[C@@]3(F)[C@@H](O)C[C@]2(C)[C@H]1C(=O)CO`, the Potency result in the test on CP238, in the test with CP247, with CP250, in the test with CP252, with CP256 and in the test on CP260 was “inactive” throughout. For the same molecule, the Potency result in the test on CP262, with CP265, in the test with CP268, in the test with CP269, in the test with CP286 and in the test on CP305 was “inactive” in each case. The Potency result in the test on CP315, with CP325, in the test with CP329, in the test on CP335 and with DFO2036 was “inactive” in each case.
Consider `CCN1CCCC1=O`, for which the Potency result in the test on CP238, in the test with CP247, in the test with CP250, with CP252, in the test with CP256 and in the test on CP260 was “inactive” each time. Further, the Potency entry with CP262, in the test with CP265, in the test with CP266, in the test with CP268, in the test on CP269 and in the test on CP286 was “inactive” throughout. Further, the Potency entry in the test with CP291, with CP305, in the test on CP315, with CP325, in the test on CP329 and with CP335 was “inactive” throughout. Also, the Potency result with DFO2036 was “inactive”.
As for `N[C@H](CO)C(=O)O`, the Potency entry in the test on CP238, with CP247, in the test with CP250, with CP252, in the test with CP256 and with CP260 was “inactive” in each case. Also, the Potency result with CP262, in the test with CP265, in the test with CP266, with CP269, with CP286 and with CP291 was “inactive” in each case. Also, the Potency entry with CP297, in the test with CP305, in the test with CP315, with CP325, with CP329 and in the test with CP335 was “inactive” each time. The Potency entry with DFO2036 is “inactive”.
As for `CCOC(=O)c1cccc(N)c1`, the Potency entry in the test with CP238, in the test on CP247, in the test on CP250, with CP252, with CP256 and in the test on CP260 was “inactive” in each case. Further, the Potency entry with CP262, with CP265, in the test on CP286, with CP335 and in the test on DFO2036 was “inactive” each time. Further, the Potency with CP297 was 15.1 µM (active).
As to `CC(=O)OCC(=O)[C@@]1(OC(C)=O)[C@@H](C)C[C@H]2[C@@H]3C[C@H](F)C4=CC(=O)C=C[C@]4(C)[C@@]3(F)[C@@H](O)C[C@@]21C`, the Potency result with CP238, with CP247, with CP250, in the test on CP252, with CP256 and with CP260 was “inactive” in each case. Further, the Potency result in the test on CP262, in the test with CP266, in the test on CP268, with CP269, in the test with CP286 and with CP291 was “inactive” in each case. Also, the Potency result with CP297, with CP305, in the test with CP315, with CP325, in the test on CP329 and with CP335 was “inactive” throughout. For the same molecule, the Potency entry in the test on DFO2036 is “inactive”.
In the case of `COc1cccc(CCc2ccccc2OCC(CN(C)C)OC(=O)CCC(=O)O)c1` (stereo not drawn), the Potency in the test with CP238 was 7.08 µM (active); in the test with CP247, 5.62 µM (active); in the test on CP250, 11.2 µM (active); in the test with CP252, 8.91 µM (active); in the test on CP256, 11.2 µM (active); with CP260, 3.55 µM (active). Also, the Potency was 12 µM (active) in the test with CP262; 7.08 µM (active) in the test with CP265; 7.57 µM (active) in the test with CP268; 6.75 µM (active) with CP269; 5.62 µM (active) with CP286; 12 µM (active) with CP291. The Potency with CP297 is 3.38 µM (active); in the test with CP305, 7.57 µM (active); in the test with CP315 it was 15.1 µM (active); with CP329, 12 µM (active); in the test on CP335 it was 3.79 µM (active); in the test with DFO2036, 11.2 µM (active).
`CCCCCCCCCCCCCCCCOP(=O)([O-])OCC[N+](C)(C)C`: the Potency result in the test on CP238, in the test with CP247, in the test on CP250, in the test on CP252, with CP256 and in the test with CP260 was “inactive” throughout. The Potency entry with CP262, in the test with CP265, in the test on CP266, with CP268, in the test on CP269 and in the test with CP286 was “inactive” in each case. For the same molecule, the Potency entry in the test with CP291, in the test on CP305, in the test with CP315, with CP325, in the test with CP329 and with CP335 was “inactive” each time. Besides, in the test with DFO2036, the Potency result was “inactive”.
Consider `Cc1c(F)c(N2CCNC(C)C2)cc2c1c(=O)c(C(=O)O)cn2C1CC1` (stereo not drawn), for which the Potency result in the test with CP238, with CP247, in the test with CP250, with CP252, with CP256 and with CP260 was “inactive” each time. Also, the Potency entry in the test on CP262, in the test with CP265, in the test on CP268, in the test with CP269, in the test with CP286 and in the test with CP291 was “inactive” throughout. The Potency entry in the test with CP297, with CP305, in the test with CP315, in the test with CP325, in the test with CP329 and in the test with CP335 was “inactive” in each case. For the same molecule, in the test on DFO2036, the Potency result is “inactive”.
On to `CCCCC(CC)CN=C(N)NC(N)=NCCCCCCN=C(N)NC(N)=NCC(CC)CCCC` (stereo not drawn), for which the Potency with CP238 is 1 µM (active); with CP247, 1.12 µM (active); in the test on CP250, 0.891 µM (active); with CP252 it was 1.26 µM (active); with CP256 it was 3.55 µM (active); in the test on CP260 it was 1.12 µM (active). Also, the Potency in the test with CP262 was 1.07 µM (active); in the test with CP265, 3.55 µM (active); in the test on CP268 it was 1.69 µM (active); in the test on CP269, 1.51 µM (active); in the test with CP286 it was 0.631 µM (active); with CP291 it was 1.69 µM (active). In addition, the Potency was 3.38 µM (active) in the test with CP297; 1.69 µM (active) with CP305; 1.35 µM (active) with CP315; 1.2 µM (active) with CP325; 1.51 µM (active) in the test on CP329; 1.51 µM (active) in the test on CP335. Further, the Potency in the test with DFO2036 is 3.16 µM (active).
`c1ccc(OCc2ccc(CCCN3CCOCC3)cc2)cc1`: the Potency result in the test on CP238, in the test with CP247, with CP250, with CP252, with CP256 and in the test on CP260 was “inactive” each time. For the same molecule, the Potency result in the test on CP262, in the test on CP266, in the test with CP268, in the test on CP269, in the test with CP286 and with CP291 was “inactive” each time. For the same molecule, the Potency entry with CP297, in the test with CP305, in the test with CP315, in the test on CP325, in the test on CP329 and in the test on CP335 was “inactive” each time. The Potency result in the test with DFO2036 is “inactive”.
